Assay results from PubChem BioAssay (NCATS).
Values without a mark were called inactive. Inconclusive results are not listed. The source made the active and inactive calls. Unless noted, calls follow the shape of the dose curve; as a rule, active = well fitted curve in either direction with a large enough effect (not every such curve was filed as active); inconclusive = small, poorly fitted or top-dose-only effect, or another doubt; inactive = flat fitted curve, though single readings scatter.

Tests used:
[1] = biological target: Lysosomal acid glucosylceramidase (Homo sapiens) (UniProt P04062); assay: Glucocerebrosidase-p2 (AID 348; in the data active = potency below about 10 µM; also: potency is read from the fitted curve at half-maximal effect); details: purified GBA, blue fluorogenic substrate, 40 min
Lysosomal acid glucosylceramidase (Homo sapiens), sequence (P04062 whole entry, looked up): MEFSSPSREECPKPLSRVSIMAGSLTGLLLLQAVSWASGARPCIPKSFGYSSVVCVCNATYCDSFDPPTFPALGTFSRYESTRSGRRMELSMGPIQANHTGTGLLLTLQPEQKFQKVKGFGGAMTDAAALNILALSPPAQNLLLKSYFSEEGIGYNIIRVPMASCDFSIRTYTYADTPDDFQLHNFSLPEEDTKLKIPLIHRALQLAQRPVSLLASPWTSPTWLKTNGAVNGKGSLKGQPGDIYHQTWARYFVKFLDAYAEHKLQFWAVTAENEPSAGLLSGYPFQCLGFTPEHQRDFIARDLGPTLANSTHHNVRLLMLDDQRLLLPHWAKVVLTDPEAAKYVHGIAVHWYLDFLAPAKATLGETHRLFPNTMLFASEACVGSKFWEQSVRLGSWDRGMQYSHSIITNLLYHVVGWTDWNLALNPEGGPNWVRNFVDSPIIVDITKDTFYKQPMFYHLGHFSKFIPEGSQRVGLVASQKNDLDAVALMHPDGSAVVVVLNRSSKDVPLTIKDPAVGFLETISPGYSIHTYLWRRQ
Procedure, shortened: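 Compounds titrated from 0.6 nM upwards against 0.2 nM enzyme in pH 5.9 citric acid/KH2PO4, taurocholate, tween-20; blue fluorogenic substrate 80 uM, 40 min room temperature, stopped and read Ex 365/Em 440 for AC50.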

[2] = AP1 Signaling Pathway (AID 357); details: ME-180 AP-1-bla reporter, EGF-induced, beta-lactamase ratio, 5 h; at 7.69 µM (top of the series) unless noted;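 also: ME-180 reporter cells stimulated with EGF at its EC50 level; % is scaled to controls: 0 for no effect and ±100 for the full control effect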
Procedure, shortened: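 Cells are seeded overnight, exposed to compound titrations and an EC50 level of EGF for 5 hours at 37 °C, then loaded with CCF4 dye for 2.5 hours. Beta-lactamase activity under the AP-1 element is read as a blue/green ratio.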

[3] = biological target: Cytochrome P450 1A2 (Homo sapiens) (UniProt P05177); assay: p450-cyp1a2 (AID 410; calls by dose curve;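 also: -100% = full effect of reference inhibitor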); details: recombinant CYP1A2, luciferin-ME demethylation, luminescence; series mostly up to 11.4 µM
Cytochrome P450 1A2 (Homo sapiens), sequence (P05177 whole entry, looked up): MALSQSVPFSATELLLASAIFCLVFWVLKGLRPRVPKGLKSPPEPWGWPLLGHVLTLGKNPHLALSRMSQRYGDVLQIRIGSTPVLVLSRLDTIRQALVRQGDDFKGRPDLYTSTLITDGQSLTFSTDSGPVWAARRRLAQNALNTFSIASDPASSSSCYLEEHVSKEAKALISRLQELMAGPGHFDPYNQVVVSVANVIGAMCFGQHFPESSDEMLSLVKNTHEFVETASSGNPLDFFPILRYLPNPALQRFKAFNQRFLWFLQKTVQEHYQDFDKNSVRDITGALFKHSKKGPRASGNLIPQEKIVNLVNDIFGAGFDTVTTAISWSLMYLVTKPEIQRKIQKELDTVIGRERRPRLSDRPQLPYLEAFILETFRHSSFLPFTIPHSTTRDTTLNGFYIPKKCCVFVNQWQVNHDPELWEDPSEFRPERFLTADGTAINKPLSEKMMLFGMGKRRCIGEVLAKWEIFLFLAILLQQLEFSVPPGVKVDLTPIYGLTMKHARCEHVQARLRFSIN
Procedure, shortened: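 Luminescent readout of luciferin formed from Luciferin-ME by human CYP1A2; data normalized against complete inhibition by 57 uM furafylline. Enzyme 20nM, substrate 100uM at Km, 100mM KPO4 buffer, 60 min reaction at room temperature.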

[4] = NFAT Signaling Pathway (AID 444); details: Jurkat NFAT-bla M1, carbachol, beta-lactamase ratio, 5 h; at 7.69 µM (top of the series) unless noted;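 also: carbachol stimulus at about its EC50 of 1 µM final; % is scaled to controls: 0 for no effect and ±100 for the full control effect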
Procedure, shortened: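 Jurkat cells with NFAT-driven β-lactamase reporter and co-expressed M1 receptor, stimulated with carbachol (final 1 uM, ~EC50), compound titration, 5 h at 37 °C. CCF4 loaded 1 h at RT; 460/530 nm ratio gave %activity and AC50.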

[5] = Stat Signaling Pathway (AID 446); details: ME-180 SIE beta-lactamase reporter, IL-6 stimulated, 5 h; at 7.69 µM (top of the series) unless noted;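 also: ME-180 cervical cancer cells given 40 pM IL-6 alongside compound; SIE-controlled beta-lactamase reporter measured as 460/530 nm FRET emission ratio; % is scaled to controls: 0 for no effect and ±100 for the full control effect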
Procedure, shortened: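 Screening format detects activators and inhibitors alike: ME-180 SIE-bla cells stimulated at 40 pM IL-6 for 5 hrs with compound, then dual-emission beta-lactamase read at 405 nm excitation.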

[6] = biological target: Glucocorticoid receptor (Homo sapiens) (UniProt P04150); assay: GR-GFP Redistribution (AID 450;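 active = compounds whose dose series gives a full or clear partial fitted curve of increased nuclear translocation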; also: potency is read from the fitted curve at half-maximal effect); details: U2OS GR-GFP nuclear translocation, laser cytometry, 2 h
Glucocorticoid receptor (Homo sapiens), sequence (P04150 whole entry, looked up, the tested form may be a part): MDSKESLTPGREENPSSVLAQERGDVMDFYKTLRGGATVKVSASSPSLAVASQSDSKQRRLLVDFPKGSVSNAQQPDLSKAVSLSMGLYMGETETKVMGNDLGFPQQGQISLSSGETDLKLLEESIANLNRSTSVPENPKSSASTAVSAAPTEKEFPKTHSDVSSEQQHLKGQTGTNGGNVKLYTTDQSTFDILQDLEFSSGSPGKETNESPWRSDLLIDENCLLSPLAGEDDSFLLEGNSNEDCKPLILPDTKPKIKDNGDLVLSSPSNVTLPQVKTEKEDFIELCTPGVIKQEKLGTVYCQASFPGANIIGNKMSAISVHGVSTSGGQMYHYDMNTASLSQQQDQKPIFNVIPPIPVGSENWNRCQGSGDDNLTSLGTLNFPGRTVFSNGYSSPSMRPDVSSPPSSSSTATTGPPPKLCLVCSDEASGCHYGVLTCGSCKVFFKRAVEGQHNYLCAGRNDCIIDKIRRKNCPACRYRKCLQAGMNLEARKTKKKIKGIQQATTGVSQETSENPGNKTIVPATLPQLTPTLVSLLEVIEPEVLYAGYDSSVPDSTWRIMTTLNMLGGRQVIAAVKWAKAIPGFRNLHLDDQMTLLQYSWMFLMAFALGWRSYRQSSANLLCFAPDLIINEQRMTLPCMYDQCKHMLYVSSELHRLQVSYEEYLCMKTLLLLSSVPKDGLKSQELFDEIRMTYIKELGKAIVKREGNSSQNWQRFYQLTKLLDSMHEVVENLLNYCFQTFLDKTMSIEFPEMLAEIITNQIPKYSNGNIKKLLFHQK

[7] = biological target: Glucocorticoid receptor (Homo sapiens) (UniProt P04150); assay: GR-EFC Redistribution (AID 451; calls by dose curve; also: potency is read from the fitted curve at half-maximal effect); details: CHO-K1 GR-EFC translocation, beta-gal luminescence, 2 h
Procedure, shortened: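 CHO-K1 cells expressing nuclear EA and GR-ED fragments of b-gal; compounds titrated up to 46 uM final, 2 h at 37 C. GR nuclear translocation read as complemented b-gal luminescence after 1 h RT detection.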

[8] = biological target: Mitogen-activated protein kinase 10 (Mus musculus) (UniProt Q61831); assay: JNK3 AlphaScreen Assay (AID 530); details: JNK3 lysate, c-Jun phosphorylation; series mostly up to 57.1 µM;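 also: kinase came from lysate of stimulated human HepG2 cells; signal reports phosphorylation of biotinylated GST-cJun 1-79 at Ser73 with 10 µM ATP; % is scaled to controls: 0 for no effect and ±100 for the full control effect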
Procedure, shortened: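 Pre-activated (IL-1β/TNFα) JNK3 in HepG2 lysates phosphorylates biotin-GST-cJun(1-79), 10 uM ATP; anti-phospho-cJun(Ser73) AlphaScreen read at room temperature, pH 7.6 Tris buffer. Compounds pre-incubated 15 min as titrations.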

[9] = biological target: 3',5'-cyclic-AMP phosphodiesterase 4B (Homo sapiens) (UniProt Q07343); assay: qHTS Assay for Inhibitors of PDE-IV (AID 607; active = well fitted activation curve with a large enough effect in the main read-out, with a control signal flat, not every such curve was filed as active; also: % of control where 0% means no effect); details: HEK293 ACTOne CNG channel cells, membrane potential fluorescence; series mostly up to 22.9 µM
3',5'-cyclic-AMP phosphodiesterase 4B (Homo sapiens), sequence (Q07343 whole entry, looked up): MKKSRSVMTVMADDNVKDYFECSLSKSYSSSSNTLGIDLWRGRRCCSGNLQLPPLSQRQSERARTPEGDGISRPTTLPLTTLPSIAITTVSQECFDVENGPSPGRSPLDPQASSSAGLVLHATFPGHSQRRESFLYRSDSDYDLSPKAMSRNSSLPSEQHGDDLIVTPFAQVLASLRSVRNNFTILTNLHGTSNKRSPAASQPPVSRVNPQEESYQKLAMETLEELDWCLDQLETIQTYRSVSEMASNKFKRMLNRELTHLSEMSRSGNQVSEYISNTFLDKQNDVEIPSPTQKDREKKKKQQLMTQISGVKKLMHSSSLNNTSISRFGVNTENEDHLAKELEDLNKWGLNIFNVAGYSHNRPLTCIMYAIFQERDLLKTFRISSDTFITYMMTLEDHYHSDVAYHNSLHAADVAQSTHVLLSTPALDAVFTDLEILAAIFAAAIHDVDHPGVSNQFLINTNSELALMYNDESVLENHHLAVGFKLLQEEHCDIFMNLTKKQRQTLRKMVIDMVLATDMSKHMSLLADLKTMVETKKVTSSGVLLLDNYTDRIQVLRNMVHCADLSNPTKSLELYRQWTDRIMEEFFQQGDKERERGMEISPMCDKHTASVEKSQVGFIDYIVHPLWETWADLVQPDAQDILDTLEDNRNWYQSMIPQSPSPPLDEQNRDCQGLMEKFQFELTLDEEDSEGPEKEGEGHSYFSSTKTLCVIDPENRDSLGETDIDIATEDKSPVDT
Procedure, shortened: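 The readout is membrane depolarisation from a cAMP-sensing CNG channel, detected with a potential dye at ex 535/em 590. Cells were HEK293-derived (endogenous PDE-IV) at 1000 cells/well, titrated up to 22.9 uM final.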

[10] = qHTS Assay for Identification of Small Molecule Agonists for Hypoxia Response Element Signaling Pathway (AID 914; active = well fitted activation curve with a large enough effect in the signal ratio, with a control signal flat, not every such curve was filed as active; the % refers to the signal ratio; also: % of control where 0% means no effect); details: ME-180 (cervical carcinoma) HRE-bla reporter, beta-lactamase ratio, CoCl2, 17 h; hits give high values
Procedure, shortened: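 Reporter activity (beta-lactamase, CCF4 460nm/530nm ratio) in HRE-bla ME-180 cells is recorded after 17 h compound exposure with EC50 CoCl2 at 37 degrees Celsius. AC50 values come from titration data.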

[11] = biological target: Cytochrome P450 2D6 (Homo sapiens) (UniProt P10635); assay: qHTS Assay for Inhibitors and Substrates of Cytochrome P450 2D6 (AID 891; active = well fitted curve in the direction sought with a large enough effect; an effect the other way counts as inactive or inconclusive;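 also: luciferin methyl ether substrate demethylated by CYP2D6 with NADPH regeneration; % is scaled to controls: 0 for no effect and ±100 for the full control effect; nearly all actives have a fitted effect of over 60% in size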); details: recombinant CYP2D6, luciferin-ME EGE luminescence; series mostly up to 11.4 µM
Cytochrome P450 2D6 (Homo sapiens), sequence (P10635 whole entry, looked up): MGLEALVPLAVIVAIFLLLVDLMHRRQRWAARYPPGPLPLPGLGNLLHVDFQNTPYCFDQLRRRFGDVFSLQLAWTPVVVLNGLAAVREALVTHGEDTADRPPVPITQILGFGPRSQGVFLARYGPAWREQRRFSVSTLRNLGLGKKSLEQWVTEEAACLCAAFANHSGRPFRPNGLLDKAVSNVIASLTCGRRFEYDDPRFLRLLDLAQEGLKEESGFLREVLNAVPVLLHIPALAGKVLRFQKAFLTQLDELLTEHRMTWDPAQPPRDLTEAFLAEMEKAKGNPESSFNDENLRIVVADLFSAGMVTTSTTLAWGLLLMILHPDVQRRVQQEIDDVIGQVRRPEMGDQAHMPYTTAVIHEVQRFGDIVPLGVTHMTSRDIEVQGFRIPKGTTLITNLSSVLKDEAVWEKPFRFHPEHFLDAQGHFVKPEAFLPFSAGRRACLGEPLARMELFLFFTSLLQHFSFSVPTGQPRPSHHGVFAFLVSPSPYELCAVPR
Procedure, shortened: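 Human CYP2D6 (5 nM) with 30 uM Luciferin-ME EGE (at Km) in 100 mM KPO4, compound preincubated 10 min, then NADPH regeneration system for 60 min at room temperature. Luciferin read by luminescence; normalized to 1.43 uM quinidine.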

[12] = biological target: Cytochrome P450 3A4 (Homo sapiens) (UniProt P08684); assay: qHTS Assay for Activators of Cytochrome P450 3A4 (AID 885; active = well fitted curve in the direction sought with a large enough effect; an effect the other way counts as inactive or inconclusive; also: nearly all actives have a fitted effect of over 65% in size); details: recombinant CYP3A4, Luciferin-PPXE luminescence, 60 min; series mostly up to 57.1 µM
Cytochrome P450 3A4 (Homo sapiens), sequence (P08684 whole entry, looked up): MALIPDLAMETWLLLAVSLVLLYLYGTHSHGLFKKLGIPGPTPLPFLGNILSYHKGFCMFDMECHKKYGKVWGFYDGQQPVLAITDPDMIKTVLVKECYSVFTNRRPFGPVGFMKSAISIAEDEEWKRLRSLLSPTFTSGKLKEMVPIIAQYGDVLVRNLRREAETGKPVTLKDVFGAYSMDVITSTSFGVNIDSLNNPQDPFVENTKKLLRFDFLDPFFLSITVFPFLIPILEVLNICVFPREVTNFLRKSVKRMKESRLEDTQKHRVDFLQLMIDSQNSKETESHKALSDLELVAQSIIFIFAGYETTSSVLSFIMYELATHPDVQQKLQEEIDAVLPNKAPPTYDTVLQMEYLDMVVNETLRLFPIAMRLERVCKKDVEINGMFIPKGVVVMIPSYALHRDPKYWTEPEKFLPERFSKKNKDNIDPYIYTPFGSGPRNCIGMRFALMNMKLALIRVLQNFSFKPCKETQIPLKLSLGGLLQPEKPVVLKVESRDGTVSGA
Procedure, shortened: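 Steps: enzyme/substrate mix dispensed; compound added, 10 min RT; NADPH regeneration solution added, 60 min RT; luciferin detection buffer stops reaction; 20 min later luminescence measured.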

What does the source list for C[C@@H]1O[C@H](OC2[C@@H](O)[C@H](O)C(O)[C@H](O)[C@H]2O)[C@@H](N)C[C@@H]1N=C(N)C(=O)O (stereo not given in full)?
Potency [1]: > 11.4 µM; activity change, negative = inhibition [2]: -0.614%; activity change, negative = inhibition [3]: 1.2% [at 2.29 µM]; activity change, negative = inhibition [4]: 8.22%; activity, negative = inhibition [5]: 8.32%; Potency [6]: > 46 µM; Potency [7]: > 9.22 µM; activity change, negative = inhibition [8]: 1.04% [at 11.4 µM]; outcome [9]: inactive; activation [10]: 3.06%

Which Potency [1] does the source give for CC(C)c1ccc(C(O)(C(=O)O)c2ccc(C(C)C)cc2)cc1 here?
Its Potency is > 11.4 µM.

And the activity change, negative = inhibition [2]?
Its activity change, negative = inhibition is 2.63%.

What about the Potency [3] of the same molecule?
Its Potency is “inactive”.

What about the activity change, negative = inhibition [4] of the same molecule?
The activity change, negative = inhibition was -9.63%.

What about the activity, negative = inhibition [5] of the same molecule?
The activity, negative = inhibition was 4.5%.

And the Potency [6]?
The Potency was > 46 µM.

And the activity change, negative = inhibition [8]?
Its activity change, negative = inhibition is 5.33% [at 11.4 µM].

And the Potency [11]?
Its Potency is “inactive”.

For O=P(O)(O)c1ccccc1 (tested in a mixture with another compound), which Potency [1] is on record?
The Potency was > 11.4 µM.

And the activity change, negative = inhibition [2]?
The activity change, negative = inhibition was 2.76%.

What about the Potency [3] of the same molecule?
The Potency was “inactive”.

What about the activity change, negative = inhibition [4] of the same molecule?
Its activity change, negative = inhibition is 5.01%.

And the activity, negative = inhibition [5]?
Its activity, negative = inhibition is -0.661%.

And the activity change, negative = inhibition [8]?
Its activity change, negative = inhibition is 6.51% [at 11.4 µM].

What about the outcome [9] of the same molecule?
The outcome was “inactive”.

What does the source list for NS(=O)(=O)C[C-]1C=C[CH]([Sb-]([Cl])([Cl])([Cl])([Cl])[Cl])C=C1.c1ccncc1 (stereo not given)?
Potency [1]: > 11.4 µM; activity change, negative = inhibition [2]: 2.96%; Potency [3]: inactive; activity change, negative = inhibition [4]: 2.26%; activity, negative = inhibition [5]: 19.7%; activity change, negative = inhibition [8]: 4.62% [at 11.4 µM]; outcome [9]: inactive

For C=C(C)c1ccccc1 (tested in a mixture with another compound), which Potency [1] is on record?
Its Potency is > 11.4 µM.

What about the activity change, negative = inhibition [2] of the same molecule?
Its activity change, negative = inhibition is -1.01%.

And the activity change, negative = inhibition [3]?
Its activity change, negative = inhibition is -19.6% [at 2.29 µM].

What about the activity change, negative = inhibition [4] of the same molecule?
The activity change, negative = inhibition was -21.5%.

What about the activity, negative = inhibition [5] of the same molecule?
The activity, negative = inhibition was -6.96%.

What about the activity change, negative = inhibition [8] of the same molecule?
The activity change, negative = inhibition was -9.26% [at 11.4 µM].

And the outcome [9]?
Its outcome is “inactive”.

For CO[C@@H]([CH2][Hg])CN1C(=O)c2ccccc2S1(=O)=O.Cn1c(=O)c2nc[nH]c2n(C)c1=O, which Potency [1] is on record?
Its Potency is 1.86 µM (active).

What about the activity change, negative = inhibition [2] of the same molecule?
Its activity change, negative = inhibition is 12.7%.

What about the activity change, negative = inhibition [3] of the same molecule?
The activity change, negative = inhibition was -22% [at 2.29 µM].

And the activity change, negative = inhibition [4]?
Its activity change, negative = inhibition is -3.51%.

What about the activity, negative = inhibition [5] of the same molecule?
Its activity, negative = inhibition is 6.13%.

What about the activity change, negative = inhibition [8] of the same molecule?
The activity change, negative = inhibition was -0.0716% [at 11.4 µM].

And the Potency [11]?
Its Potency is “inactive”.

With C[C@H](CN(C)C)C(C#N)(c1ccccc1)c1ccccc1 as the molecule, how does the Potency [1] read?
Its Potency is > 11.4 µM.

And the activity change, negative = inhibition [2]?
Its activity change, negative = inhibition is 0.906%.

And the activity change, negative = inhibition [3]?
The activity change, negative = inhibition was -3.4% [at 2.29 µM].

What about the activity, negative = inhibition [5] of the same molecule?
Its activity, negative = inhibition is 4.38%.

And the Potency [6]?
The Potency was > 46 µM.

What about the Potency [7] of the same molecule?
Its Potency is > 9.22 µM.

What about the activity change, negative = inhibition [8] of the same molecule?
Its activity change, negative = inhibition is 6.57% [at 11.4 µM].

What about the outcome [9] of the same molecule?
The outcome was “inactive”.

What about the activity change, positive = activation [12] of the same molecule?
Its activity change, positive = activation is -41.5% [at 11.4 µM].
